# About 79,000 compounds went through this panel and 15% of them were active in at least one assay; those are over-represented in the sample as a whole. Unmarked numbers belong to inactive results. Activity calls are given as the source filed them. No stated cut-off is given here; in the data, active means growth inhibition above about 70%; inactive means the rest.
# What was measured:
# [1] = NCI Yeast Anticancer Drug Screen. Data for the rad50 strain (AID 155);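 further: 0% = growth of vehicle-only cultures of the same strain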; details: S. cerevisiae rad50 strain growth inhibition; at 50.0 µM; hits give high values
# Outline: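 Yeast carrying a defined DNA repair defect were exposed to test compounds, and growth was compared with vehicle-treated controls to give percent inhibition.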
# [2] = NCI Yeast Anticancer Drug Screen. Data for the mec2-1 strain (AID 157); details: S. cerevisiae mec2-1 strain, at 50.0 µM, hits give high values
# Outline: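 mec2-1 yeast strain, carrying an alteration in DNA damage repair or cell cycle control, was exposed to compounds; growth inhibition was measured relative to vehicle-treated controls.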
# [3] = NCI Yeast Anticancer Drug Screen. Data for the sgs1 mgt1 strain (AID 161);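 further: 0% = growth of cultures given vehicle only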; details: S. cerevisiae sgs1 mgt1 strain, at 50.0 µM, hits give high values
# Outline: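 Compounds are added to genetically altered yeast, and growth is compared with cultures given vehicle alone to give percent inhibition.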
# [4] = NCI Yeast Anticancer Drug Screen. Data for the cln2 rad14 strain (AID 165);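 further: 0% = growth equal to vehicle treated cultures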; details: S. cerevisiae cln2 rad14 strain, at 50.0 µM, hits give high values
# Outline: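 Yeast carrying cln2 and rad14 alterations (cell cycle control and DNA damage repair) were exposed to compounds. Growth inhibition was measured against vehicle-treated controls.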
# [5] = NCI Yeast Anticancer Drug Screen. Data for the bub3 strain (AID 167); details: S. cerevisiae bub3 mutant strain, at 50.0 µM, hits give high values
# Outline: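 Compounds were applied to a genetically altered yeast strain carrying a cell-cycle control defect. Growth inhibition was scored against vehicle-treated controls.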
# [6] = NCI Yeast Anticancer Drug Screen. Data for the mlh1 rad18 strain (AID 175); details: S. cerevisiae mlh1 rad18 strain growth inhibition; at 50.0 µM; hits give high values
# Outline: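 Growth inhibition of the yeast strain was measured after compound exposure and expressed relative to vehicle-treated controls. The strain carries defined defects in DNA damage repair.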
SMILES,growth inhibition [1],growth inhibition [2],growth inhibition [3],growth inhibition [4],growth inhibition [5],growth inhibition [6]
Cc1cc2ccc(OC(=O)c3ccc(N=C(N)N)cc3)cc2oc1=O,-8.95%,4.3%,-29.6%,-47.8%,-24.6%,13.7%
Cc1[nH]c2ccccc2c1C1Cc2ccccc2N1C(=O)/C=C/C=C/c1ccccc1 (stereo unspecified),10.4%,24.7%,-39.4%,38.5%,2.2%,15.2%
Nc1cccc2cccc(N)c12,51.9%,2.1%,41.5%,15.3%,9.65%,45%
CC(C)COC(=O)C(=O)OCC(C)C,14.9%,23.1%,-6.45%,34%,-5.05%,-14.7%
Cc1ccc(C2=Nc3ccccc3SC(c3cccc([N+](=O)[O-])c3)C2)cc1 (stereo unspecified),11.2%,-12.6%,11.8%,-9.25%,-6.2%,-1.8%
Cc1ccc(SCc2ccc(Cl)cc2)nn1,4.05%,0.3%,-1.65%,-13.8%,26.8%,-5%
COc1cccc(NC(=S)NC(=O)c2ccccc2)c1,82% (active),60.8%,96.2% (active),37%,95.6% (active),45.7%
CCN(CC)C1=C(C)S(=O)(=O)C1c1ccc(C)cc1 (stereo unspecified),-9.1%,-12.6%,-8.85%,5.6%,-13.4%,-2.15%
O=[n+]1ccn([O-])c2cc(Cl)ccc21,13.6%,13.2%,10.2%,-16.2%,-5.1%,9.85%
COC(=O)C1c2ccoc2CC2C1C(O)C(O)C1C(C)(C)CCCC21C (stereo unspecified),57.5%,88.6% (active),77.8% (active),72% (active),81.6% (active),92.5% (active)
OCCN(CCO)c1nc(N(CCO)CCO)nc(N(CCO)CCO)n1,19.8%,16.4%,20.2%,31.5%,17.2%,19.6%
Cc1cc(Cl)c(O)c(-c2cc(-c3ccc([N+](=O)[O-])cc3)c3c(N)[nH]c(=O)nc3n2)c1,44.1%,-4.65%,35.5%,6.2%,19.6%,38%
O=S1(=O)C2C=CC1CCCC2,3.35%,-12.7%,-6.9%,-30.9%,-11.6%,2.05%
Cc1nn(C(=O)c2c(-c3ccccc3)noc2C)c(C)c1N=Nc1cc(C(F)(F)F)cc(C(F)(F)F)c1,-6.2%,-8.85%,-2.9%,20.5%,-2.7%,0.6%
CC[n+]1c(/C=C\N(C(C)=O)c2ccccc2)oc2ccccc21,-20.6%,-25.3%,-9.3%,-0.7%,6.2%,-7.8%
COc1cc2c(c(OC)c1OC)-c1ccc(SC)c(=O)cc1[C@@H](NC(=O)NCCCl)CC2,1.1%,-16.8%,-18.1%,4.6%,-28.4%,-10.2%
CCN(CC)CCNc1cc2ccccc2c2sc3ccccc3c(=O)c12,98.5% (active),99.2% (active),97.6% (active),98.8% (active),98.2% (active),98.3% (active)
CC1=CC[C@H]2C(C)=CC[C@@H](C(C)C)[C@@H]2C1,10.4%,6.05%,24.2%,21.6%,13.1%,17.4%
O=C(COC(=O)c1ccccc1)c1ccc(-c2ccccc2)cc1,-3.25%,16.3%,11.8%,30.4%,14.2%,11.7%
c1ccc(C2=NN3CN(N2)c2ccccc2OCCCOc2ccccc23)cc1,-25.2%,2.05%,-5.55%,12.8%,18.3%,6.25%
O=[N+]([O-])c1cccc(N=C2c3ccccc3CN2c2cccc([N+](=O)[O-])c2)c1,-23.4%,5.8%,-5.3%,26.7%,11.5%,-0.4%

# From PubChem BioAssay (NCI)
